Bioassay records from PubChem BioAssay.
The list is not random: actives were taken first. Their share in the collection is about 5.9%.
Coupling enz – coupling enzyme interference in Giardia aldolase counter-screen; coupling enzyme system counterscreen, AmpLite Red fluorescence; activity change, negative = inhibition, % at 58.2 µM, hits read low; 290,000 compounds, 0.67% hits; in the data active = activity change below about -30%
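First, compound is pin-transferred into glyceraldehyde-3-phosphate coupling-enzyme reagent at 57.5 uM final and held 10 min at RT. Next, substrate, coupling system and AmpLite Red are added. After 20 min RT, fluorescence (525/598 nm) is read.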
TrxR1 substrate – is turned over as a substrate by rat TrxR1. purified TrxR1 substrate turnover, NADPH consumption readout. Potency, µM (titrated, usually from 114 µM), for the others: top-dose activity change, negative = substrate turnover. 390,000 compounds, 0.01% hits. AID 588456; also: potency is read from the fitted curve at half-maximal effect; nearly all actives have a fitted effect of over 50% in size
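Rat TrxR1, dispensed at 90 nM, was prereduced with 400 uM NADPH (final) for 5 min at ~22 deg C, then incubated with compound 15 min before 400 uM selenite. A first-read NADPH fluorescence drop versus no-compound background flagged substrates.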
rTrxR1 inhibitor – inhibitors of rat thioredoxin reductase 1 | O89049 | recombinant rTrxR1, NADPH fluorescence consumption, selenite substrate | Potency, µM (series often up to 114 µM), for the others: top-dose activity change, negative = inhibition, hits mostly inhibitors | 390,000 compounds, 1% hits | AID 588453; also: potency is read from the fitted curve at half-maximal effect; nearly all actives have a fitted effect of over 65% in size
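Rat TrxR1 (90 nM in the dispensed reagent) was pre-reduced with 400 uM NADPH for 5 min at room temperature, then incubated with compound for 15 min. After 400 uM selenite was added, NADPH fluorescence (Ex 340/Em 450 nm) was followed for 8 min.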
VP16 counter – counter-screen for ROR gamma inhibitors: Gal4-VP16 reporter; Drosophila S2 Gal4-VP16 UAS-luciferase, luminescence, 20 h; Potency, µM (highest dose often 53.6 µM), without a hit: at the highest dose activity, negative = inhibition, actives largely listed as inhibitors; 310,000 compounds, 3.5% hits;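 also: Gal4-VP16 expression switched on by copper sulfate through the metallothionein promoter; potency is read from the fitted curve at half-maximal effect; nearly all actives have a fitted effect of over 50% in size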
RORg inh – ROR gamma (mouse) transcription inhibition; P51450; Drosophila S2 Gal4-RORgamma UAS-luciferase reporter, 20 h; Potency, µM (series often up to 53.6 µM), for the others: at the highest dose activity change, negative = inhibition, hits mostly inhibitors; 310,000 compounds, 5.4% hits; AID 2551; also: potency is read from the fitted curve at half-maximal effect; nearly all actives have a fitted effect of over 60% in size
Target sequence (P51450 whole entry, looked up, the tested form may be a part): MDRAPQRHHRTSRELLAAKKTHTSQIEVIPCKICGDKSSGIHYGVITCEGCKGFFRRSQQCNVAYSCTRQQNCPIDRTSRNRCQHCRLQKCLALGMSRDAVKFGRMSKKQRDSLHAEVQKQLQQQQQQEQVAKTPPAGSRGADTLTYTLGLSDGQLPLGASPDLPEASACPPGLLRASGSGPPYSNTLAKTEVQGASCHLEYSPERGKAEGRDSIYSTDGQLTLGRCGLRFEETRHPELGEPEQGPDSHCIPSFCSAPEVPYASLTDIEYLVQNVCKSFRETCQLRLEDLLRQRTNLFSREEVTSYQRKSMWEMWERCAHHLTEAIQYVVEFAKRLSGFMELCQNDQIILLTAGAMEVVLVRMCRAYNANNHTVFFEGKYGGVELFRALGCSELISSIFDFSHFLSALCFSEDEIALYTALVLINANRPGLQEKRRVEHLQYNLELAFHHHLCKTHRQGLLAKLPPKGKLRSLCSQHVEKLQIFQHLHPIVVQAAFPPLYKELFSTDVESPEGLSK
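Stably transfected Drosophila Schneider cells are the test system, with ROR gamma fused to Gal4 and luciferase under UAS control; luminescence is read after 20 hr of 700 uM copper sulfate induction at ambient temperature.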
GALK inh – blocks human galactokinase activity; P51570; Purified GALK, Kinase-Glo residual ATP luminescence; Potency, µM (highest dose often 57.5 µM), for the others: at the highest dose activity change, negative = inhibition, usual class: inhibitors; 270,000 compounds, 0.007% hits; AID 1868; also: potency is read from the fitted curve at half-maximal effect
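GALK at 5 nM final was combined with compound, 35 uM ATP and 100 uM galactose in HEPES pH8.0 with MgCl2 and DTT. The reaction ran one hour at room temperature before luminescent ATP detection.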
Active calls of the source: *; [ ] = remark or other dose. Unless noted, calls follow the shape of the dose curve; as a rule, active = well fitted curve in the direction sought with a large enough effect; inconclusive = small, poorly fitted or top-dose-only effect, or another doubt; inactive = no such curve, though single readings can be large; an effect the other way counts as inactive or inconclusive. % is scaled to controls: 0 for no effect and ±100 for the full control effect.

How did COc1ccc(S(=O)(=O)N2c3ccccc3OCC2C)cc1 (stereo unspecified) do in these assays?
Coupling enz: -1; TrxR1 substrate: 0%; rTrxR1 inhibitor: 22%[57.1 µM]; VP16 counter: -5%; RORg inh: inconclusive; GALK inh: 5%

How did Oc1ccc(Br)cc1-c1cc(-c2ccco2)[nH]n1 do in these assays?
Coupling enz: 1; TrxR1 substrate: 9%[57.1 µM]; rTrxR1 inhibitor: 8%[57.1 µM]; VP16 counter: 16µM*; RORg inh: 13µM*; GALK inh: 0%

How did CCCCn1nc(C(=O)NC2=NCCS2)c2ccccc2c1=O do in these assays?
Coupling enz: 0; TrxR1 substrate: -9%; rTrxR1 inhibitor: -6%; VP16 counter: inconclusive; RORg inh: 0%; GALK inh: 1%

Results for Cc1cccc(C(=O)n2c(=S)nc3cc(C)ccn32)c1 ?
Coupling enz: 0; TrxR1 substrate: 6%; rTrxR1 inhibitor: 2%; VP16 counter: inconclusive; RORg inh: inconclusive; GALK inh: -1%

What do the screens show for `COc1ccccc1NC(=O)/C(C#N)=C/c1ccc(OCCN2CCOCC2)c(OC)c1`?
TrxR1 substrate: -5%; rTrxR1 inhibitor: -4%; VP16 counter: -12%; RORg inh: -33%; GALK inh: 4%

How did COc1ccc(-c2nn(-c3ccccc3)cc2C(=O)OCC(=O)c2ccc(C)c([N+](=O)[O-])c2)cc1 do in these assays?
Coupling enz: -3; TrxR1 substrate: 2%; rTrxR1 inhibitor: 25%; VP16 counter: 18µM*; RORg inh: inconclusive; GALK inh: 1%

How did Cc1ccccc1Nc1nc(Nc2ccccc2C)nc(SC2=NCCS2)n1 do in these assays?
Coupling enz: -4; TrxR1 substrate: 3%[57.1 µM]; rTrxR1 inhibitor: 26%; VP16 counter: 7.1µM*; RORg inh: 6.3µM*; GALK inh: -1%

Results for Cc1csc(NC(=O)c2ccc(C(=O)Nc3nc(C)cs3)cc2)n1 ?
Coupling enz: -1; VP16 counter: 3%; RORg inh: 1%; GALK inh: 5%

How did Cc1cc(Cl)c(OCCCn2ccnc2)c(Br)c1 do in these assays?
Coupling enz: 4; TrxR1 substrate: 7%[57.1 µM]; rTrxR1 inhibitor: 0%[57.1 µM]; VP16 counter: inconclusive; RORg inh: 18µM*; GALK inh: 0%

Results for COc1ccc(C2(C)NC(=O)N(CC(=O)NC3CC3)C2=O)cc1 (stereo unspecified) ?
TrxR1 substrate: 2%; rTrxR1 inhibitor: inconclusive

Results for Cc1ccc(/C=C/C(=O)Nc2nccs2)o1 ?
Coupling enz: -20; TrxR1 substrate: -3%; rTrxR1 inhibitor: 45µM*; VP16 counter: inconclusive; RORg inh: inconclusive; GALK inh: 0%

Results for CCNC(=S)N1CCN(c2nc(-c3cccc(OC)c3)cs2)CC1 ?
Coupling enz: 1; TrxR1 substrate: -2%; rTrxR1 inhibitor: 12%; VP16 counter: inconclusive; RORg inh: 14%; GALK inh: 1%

How did O=C(COC(=O)Cn1cnc2ccccc21)Nc1cc2c(cc1Cl)C(=O)c1ccccc1C2=O do in these assays?
Coupling enz: -4; TrxR1 substrate: 6%; rTrxR1 inhibitor: 45%; VP16 counter: inconclusive; RORg inh: 2.8µM*; GALK inh: 2%

Results for Cc1cccc(CNc2ncnc3ccc(-c4cccc(C#N)c4)cc23)c1 ?
Coupling enz: 0; VP16 counter: 1%; RORg inh: inconclusive

What do the screens show for `CCN(CC)c1ccc(C=Nc2ccc(C)cc2C)c(O)c1`?
Coupling enz: -9; TrxR1 substrate: -17%[57.1 µM]; rTrxR1 inhibitor: 22%[57.1 µM]; VP16 counter: -11%; RORg inh: 6%; GALK inh: 2%

How did CC1CCN(Cc2c(C(=O)N/N=C/c3cc(Br)ccc3O)nnn2-c2nonc2N)CC1 do in these assays?
Coupling enz: 1; TrxR1 substrate: 4%; rTrxR1 inhibitor: 20%; VP16 counter: 7.1µM*; RORg inh: 3.5µM*; GALK inh: -2%

How did COC(=O)c1ccc(=O)c2nc3/c(=C/O)c(O)cc(=O)c3[nH]c12 do in these assays?
Coupling enz: -7; TrxR1 substrate: -17%; rTrxR1 inhibitor: 56µM*; VP16 counter: -11%; RORg inh: 11%

How did COc1ccc(/C=N/Nc2nccnc2Cl)c(OC)c1 do in these assays?
Coupling enz: 1; TrxR1 substrate: -11%; rTrxR1 inhibitor: 8%[57.1 µM]; VP16 counter: inconclusive; RORg inh: inconclusive; GALK inh: 12%

How did CCSc1nc2ccccc2n1C(=O)/C=C\c1ccc(OC)c(OC)c1 do in these assays?
Coupling enz: -2; TrxR1 substrate: -1%; rTrxR1 inhibitor: -16%; VP16 counter: 10µM*; RORg inh: 10µM*; GALK inh: -7%

What do the screens show for `O=C(CN1CCCN(Cc2ccc(Cl)cc2)S1(=O)=O)Nc1ccccc1F`?
TrxR1 substrate: -6%; rTrxR1 inhibitor: 11%

What do the screens show for `Cc1cccc(NC(=S)NNC(=S)NCc2ccccc2)c1`?
Coupling enz: 1; TrxR1 substrate: 3%[57.1 µM]; rTrxR1 inhibitor: -26%[57.1 µM]; VP16 counter: 1%; RORg inh: -25%; GALK inh: 2%

Results for Cn1c(=O)[nH]c(=O)c2c1nc(N1CCCCC1)n2C/C=N/NC(=O)c1cc(Br)ccc1O ?
Coupling enz: 6; TrxR1 substrate: 0%; rTrxR1 inhibitor: 15%; VP16 counter: inconclusive; RORg inh: 13µM*; GALK inh: 4%

Results for Cc1cccc(C(=O)NCC(=O)NNC(=O)c2ccccc2O)c1 ?
TrxR1 substrate: 9%[57.1 µM]; rTrxR1 inhibitor: 20%[57.1 µM]

How did CCNCc1nc2cc(OC)c(OC)cc2c(=O)[nH]1 do in these assays?
Coupling enz: 1; TrxR1 substrate: -10%; rTrxR1 inhibitor: 5%; VP16 counter: 4%; RORg inh: -12%; GALK inh: -1%

What do the screens show for `Cc1ccc(NC(=O)NC2CCCCC2)c(C)c1`?
Coupling enz: -1; TrxR1 substrate: 6%; rTrxR1 inhibitor: 13%; VP16 counter: 10%; RORg inh: 14%; GALK inh: 0%

What do the screens show for `Cc1ccc(C(c2cccc(Br)c2)c2c(C)[nH]c3ccccc23)s1` (stereo unspecified)?
TrxR1 substrate: -4%; rTrxR1 inhibitor: inconclusive

How did Cc1ccc(-c2nc(CS(=O)CC(=O)NCc3ccccc3)c(C)o2)cc1 (stereo unspecified) do in these assays?
Coupling enz: 2; TrxR1 substrate: 1%[57.1 µM]; rTrxR1 inhibitor: inconclusive; VP16 counter: 6%; RORg inh: inconclusive; GALK inh: 3%

Results for NC(=O)C1(N2CCCCC2)CCN(C(=O)c2cccs2)CC1 ?
Coupling enz: 1; TrxR1 substrate: 7%[57.1 µM]; rTrxR1 inhibitor: 9%[57.1 µM]; VP16 counter: 5%; RORg inh: -25%; GALK inh: 3%
